From PubChem BioAssay AID1159580 (chemical genetic matrix, 2015)
Values joined by “and” are separate entries in the source; they are usually repeats but may differ in a detail not shown here. Equal values may be shown once. About 2,000 (36%) of roughly 5,500 compounds were called active. Inconclusive results (about 18%) are left out. No stated cut-off is given here; in the data, active means normalized growth mostly below about 0.91 (no sharp cut-off); inconclusive means no clear call, values can overlap the other calls; inactive means mostly above about 0.92. This is one part of the list.

Assay: chemical genetic growth profiling, strain panel (AID 1159580);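 further: tested at 20 µM; growth read once vehicle control cultures reached saturation at 30 °C; 1 = growth at the plate median or of vehicle wells; lower values mean less growth of the strain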
Settings: S. cerevisiae deletion strains, growth OD

Measured: normalized growth

CC(C)c1c(O)ccc2c1CCC1[C@@](C)(C=O)CCC[C@]21C (stereo partly specified)
active: locus YAL030W, strain snc1, active compounds read low 0.79 | locus YBL061C, strain skt5, active compounds read low 0.833 | locus YBR009C, strain hhf1, active compounds read low 0.476 | locus YBR021W, strain FUR4, active compounds read low 0.476 | locus YBR023C, strain chs3, active compounds read low 0.821 | locus YBR229C, strain ROT2, active compounds read low 0.713 | locus YBR231C, strain swc5, active compounds read low 0.722 | locus YCL011C, strain gbp2, active compounds read low 0.783 | locus YCL016C, strain dcc1, active compounds read low 0.803 | locus YCL029C, strain bik1, active compounds read low 0.52 | locus YDL035C, strain GPR1, active compounds read low 0.425 | locus YDL074C, strain BRE1, active compounds read low 0.12 | locus YDL101C, strain DUN1, active compounds read low 0.517 | locus YDL185W, strain tfp1, active compounds read low 0.469 | locus YDL192W, strain arf1, active compounds read low 0.246 | locus YDR101C, strain arx1, active compounds read low 0.631 | locus YDR137W, strain rgp1, active compounds read low 0.237 | locus YDR159W, strain sac3, active compounds read low 0.54 | locus YDR162C, strain NBP2, active compounds read low 0.171 | locus YDR195W, strain ref2 0.431 | locus YDR297W, strain sur2, active compounds read low 0.772 | locus YDR318W, strain mcm21, active compounds read low 0.35 | locus YDR388W, active compounds read low 0.732 | locus YDR392W, strain spt3, active compounds read low 0.415 | locus YDR502C, strain sam2, active compounds read low 0.35 | locus YEL003W, strain gim4, active compounds read low 0.834 | locus YER016W, strain bim1, active compounds read low 0.789 | locus YER110C, active compounds read low 0.853 | locus YER155C, strain BEM2, active compounds read low 0.0936 | locus YER167W, strain BCK2, active compounds read low 0.336 | locus YGL078C, strain dbp3, active compounds read low 0.886 | locus YGL086W, strain mad1, active compounds read low 0.274 | locus YGL248W, strain PDE1, active compounds read low 0.36 | locus YGR078C, strain PAC10, active compounds read low 0.303 | locus YGR135W, strain pre9, active compounds read low 0.601 | locus YGR252W, strain gcn5, active compounds read low 0.248 | locus YHR030C, strain SLT2, active compounds read low 0.756 | locus YHR079C, strain IRE1 (second series), active compounds read low 0.579 | locus YHR079C, strain IRE1, active compounds read low 0.791 | locus YHR094C, strain hxt1, active compounds read low 0.392 | locus YHR129C, strain ARP1, active compounds read low 0.143 | locus YHR200W, strain rpn10, active compounds read low 0.578 | locus YIL066C, strain RNR3, active compounds read low 0.303 | locus YIL073C, strain SPO22, active compounds read low 0.554 | locus YIL125W, strain kgd1, active compounds read low 0.621 | locus YIR030C, strain dcg1, active compounds read low 0.607 | locus YJL095W, strain BCK1 (second series), active compounds read low 0.35 | locus YJL095W, strain BCK1, active compounds read low 0.0842 and 0.826 | locus YJL129C, strain trk1, active compounds read low 0.505 | locus YJL134W, strain LCB3, active compounds read low 0.729 | locus YJL164C, strain tpk1, active compounds read low 0.578 | locus YJL166W, strain qcr8, active compounds read low 0.643 | locus YJL168C, strain set2, active compounds read low 0.921 | locus YJL187C, strain SWE1 (second series), active compounds read low 0.346 | locus YJR075W, strain HOC1, active compounds read low 0.482 | locus YKL085W, strain MDH1 (second series), active compounds read low 0.583 | locus YKL085W, strain MDH1, active compounds read low 0.583 | locus YKL190W, strain CNB1, active compounds read low 0.154 | locus YKR001C, strain vps1, active compounds read low 0.0888 | locus YLL026W, active compounds read low 0.79 | locus YLL041C, strain sdh2, active compounds read low 0.895 | locus YLR027C, strain aat2, active compounds read low 0.653 | locus YLR039C, strain RIC1, active compounds read low 0.148 | locus YLR058C, strain SHM2, active compounds read low 0.352 | locus YLR102C, strain apc9, active compounds read low 0.432 | locus YLR113W, strain HOG1, active compounds read low 0.782 | locus YLR221C, strain rsa3, active compounds read low 0.692 | locus YLR258W, strain gsy2, active compounds read low 0.768 | locus YLR262C, strain YPT6 (second series), active compounds read low 0.255 | locus YLR262C, strain YPT6, active compounds read low 0.219 | locus YLR268W, strain sec22, active compounds read low 0.411 | locus YLR320W, strain mms22, active compounds read low 0.62 | locus YLR330W, strain CHS5, active compounds read low 0.228 | locus YLR342W, strain FKS1 (second series), active compounds read low 0.208 | locus YLR342W, strain FKS1, active compounds read low 0.774 | locus YLR371W, strain rom2, active compounds read low 0.317 | locus YLR418C, strain cdc73, active compounds read low 0.137 | locus YML016C, strain PPZ1, active compounds read low 0.8 | locus YML032C, strain rad52, active compounds read low 0.467 | locus YML120C, strain ndi1, active compounds read low 0.465 | locus YML124C, strain tub3, active compounds read low 0.507 | locus YMR078C, strain ctf18, active compounds read low 0.422 | locus YMR205C, strain PFK2, active compounds read low 0.617 | locus YMR223W, strain ubp8, active compounds read low 0.429 | locus YMR307W, strain GAS1, active compounds read low 0.306 | locus YNL067W, strain RPL9B, active compounds read low 0.583 | locus YNL071W, strain lat1, active compounds read low 0.424 | locus YNL233W, strain BNI4, active compounds read low 0.172 | locus YNL250W, strain rad50, active compounds read low 0.868 | locus YNL271C, strain bni1, active compounds read low 0.875 | locus YNL298W, strain CLA4, active compounds read low 0.847 | locus YNL307C, strain MCK1, active compounds read low 0.0743 | locus YNL322C, strain KRE1, active compounds read low 0.333 | locus YNR052C, strain pop2, active compounds read low 0.53 | locus YOL006C, strain TOP1, active compounds read low 0.396 | locus YOL147C, strain pex11, active compounds read low 0.205 | locus YOR001W, strain rrp6, active compounds read low 0.857 | locus YOR061W, strain CKA2, active compounds read low 0.689 | locus YOR069W, strain VPS5, active compounds read low 0.668 | locus YOR070C, strain gyp1, active compounds read low 0.598 | locus YOR083W, strain WHI5, active compounds read low 0.822 | locus YOR106W, strain vam3, active compounds read low 0.563 | locus YOR136W, strain idh2, active compounds read low 0.559 | locus YOR144C, strain elg1, active compounds read low 0.48 | locus YOR184W, strain ser1, active compounds read low 0.153 | locus YOR231W, strain MKK1, active compounds read low 0.784 | locus YOR265W, strain rbl2, active compounds read low 0.88 | locus YOR270C, strain vph1, active compounds read low 0.739 | locus YOR316C, strain cot1, active compounds read low 0.49 | locus YPL051W, strain arl3, active compounds read low 0.769 | locus YPL055C, strain LGE1, active compounds read low 0.147 | locus YPL240C, strain hsp82, active compounds read low 0.626 | locus YPL241C, strain CIN2, active compounds read low 0.487 | locus YPL256C, strain CLN2, active compounds read low 0.814 | locus YPR119W, strain clb2, active compounds read low 0.305 | locus YPR163C, strain tif3, active compounds read low 0.345 | locus YPR167C, strain met16, active compounds read low 0.314 | strain wtn01, active compounds read low 0.304
inactive: locus YAL021C, strain ccr4, active compounds read low 0.984 | locus YAL026C, strain drs2, active compounds read low 0.93 | locus YBR171W, strain sec66, active compounds read low 0.97 | locus YBR279W, strain paf1, active compounds read low 0.955 | locus YCL061C, strain MRC1, active compounds read low 1 | locus YCL069W, strain vba3, active compounds read low 1.01 | locus YCR088W, strain abp1, active compounds read low 0.996 | locus YDL005C, strain med2, active compounds read low 1.01 | locus YDL040C, strain nat1, active compounds read low 1.01 | locus YDR001C, strain nth1, active compounds read low 1.01 | locus YDR069C, strain doa4, active compounds read low 0.923 | locus YDR334W, strain swr1, active compounds read low 1.01 | locus YDR335W, strain msn5, active compounds read low 0.987 | locus YEL037C, strain rad23, active compounds read low 1 | locus YEL061C, strain CIN8 (second series), active compounds read low 0.99 | locus YER111C, strain swi4, active compounds read low 0.999 | locus YER155C, strain BEM2 (second series), active compounds read low 1 | locus YFR010W, strain ubp6, active compounds read low 1 | locus YGL167C, strain pmr1, active compounds read low 0.945 | locus YGL173C, strain kem1, active compounds read low 1.01 | locus YGL227W, strain vid30, active compounds read low 0.997 | locus YGL240W, strain doc1, active compounds read low 0.926 | locus YGL253W, strain hxk2, active compounds read low 0.96 | locus YHR013C, strain ard1, active compounds read low 1.14 | locus YHR142W, strain chs7, active compounds read low 0.899 | locus YJL092W, strain hpr5, active compounds read low 0.995 | locus YJL115W, strain asf1, active compounds read low 1.02 | locus YJL154C, strain vps35, active compounds read low 1.02 | locus YJR066W, strain TOR1, active compounds read low 0.826 | locus YKL009W, strain mrt4, active compounds read low 0.998 | locus YKL068W, active compounds read low 0.969 | locus YKL160W, strain elf1, active compounds read low 0.915 | locus YKR026C, strain gcn3, active compounds read low 1 | locus YKR091W, strain srl3, active compounds read low 1.01 | locus YLL001W, strain dnm1, active compounds read low 0.964 | locus YLR357W, strain rsc2, active compounds read low 1.11 | locus YLR370C, strain arc18, active compounds read low 1.01 | locus YLR384C, strain iki3, active compounds read low 1.02 | locus YMR058W, strain fet3, active compounds read low 0.991 | locus YMR125W, strain sto1, active compounds read low 1.01 | locus YMR129W, active compounds read low 0.972 | locus YMR231W, strain pep5, active compounds read low 1.04 | locus YNL183C, strain NPR1, active compounds read low 0.83 | locus YNL209W, strain ssb2, active compounds read low 0.959 | locus YNL248C, strain rpa49, active compounds read low 1.04 | locus YNL322C, strain KRE1 (second series), active compounds read low 1.02 | locus YNR049C, strain mso1, active compounds read low 1.01 | locus YOL012C, strain htz1 1.05 | locus YOR080W, strain dia2, active compounds read low 0.996 | locus YOR290C, strain snf2, active compounds read low 0.909 | locus YPL078C, strain atp4, active compounds read low 0.996 | locus YPL106C, strain sse1, active compounds read low 0.94 | locus YPR141C, strain kar3, active compounds read low 0.999
